The structures appear in SMILES notation. Results filed as inconclusive are left out. The source made the active and inactive calls. Unless noted, calls come from the whole dose curve; as a rule, active = well fitted curve in the direction sought with a large enough effect; inconclusive = small, poorly fitted or top-dose-only effect, or another doubt; inactive = no such curve, though single readings can be large; an effect the other way counts as inactive or inconclusive.

Assay [1] is described as follows: qHTS Assay for Identification of Small Molecule Agonists for NFkB Signaling Pathway. (AID 624478).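 Note: compounds tested together with TNF alpha at its EC50 of 10 pM; 0% is about no effect.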 The essentials:
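Activators were sought in reporter cells stimulated at the TNF alpha EC50 (10 pM final). Compound and cytokine were co-incubated 5 hours at 37 C before beta-lactamase substrate detection by dual-emission fluorescence.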

Assay [2] can be described thus: qHTS Assay for Identification of Small Molecule Antagonists for NFkB Signaling Pathway. (AID 624479; calls by dose curve;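 note: pathway stimulated with TNF alpha; potency is the fitted concentration of half-maximal effect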). (In general: In qHTS, concentration-response curves come from the screen itself.)
A short description of assay [3]: Cell Proliferation Assay against the HBL1 Cell Line (AID 651646).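 Note: cells exposed to compound for 48 h before reading.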 Particulars: HBL1 DLBCL cells; at 46.1 µM (top of the series). Summed up:
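CellTiter-Glo luminescence after 48 h compound exposure at 37C gives percent activity, with DMSO as 100% and 9.2 uM bortezomib final as 0%. Cells: 500 log-phase HBL1 per well, RPMI plus 5% FBS.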

Assay [4] in a line: Cell Proliferation Assay against the TMD8 Cell Line (Caspase readout at 16 hrs) (AID 651712). Note: potency is the fitted concentration of half-maximal effect. Summed up: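 Caspase-Glo luminescence measured apoptosis after a 16 h, 37 C compound exposure of TMD8 cells (500 cells/well, 5% FBS RPMI). DMSO set 0% and bortezomib at 9.2 uM final set 100% activity.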
Assay [5] in a line: Cell Proliferation Assay against the TMD8 Cell Line (Caspase readout at 8 hrs) (AID 651713). Note: potency is the fitted concentration of half-maximal effect. The essentials:
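Caspase 3/7 activation in ABC DLBCL TMD8 cells is measured by luminescence after an 8 h compound exposure at 37C. Relative light units are scaled between DMSO (0%) and 9.2 uM final bortezomib (100%).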

On to `N#CCNC(=O)c1ccc(-c2ccnc(Nc3ccc(N4CCOCC4)cc3)n2)cc1`, for which the call in assay [1] was inactive. In addition, the Potency in assay [2] is 0.668 µM (active); in assay [4], 5.26 µM (active). Further, the viability, percent of control in assay [3] came to 25.4%.
For the compound `CC(C)(C)c1cc(NC(=O)Nc2ccc(-c3cn4c(n3)sc3cc(OCCN5CCOCC5)ccc34)cc2)no1`, the compound was called inactive in assay [1]. For the same compound, the Potency in assay [2] was 13.3 µM (active). Also, the viability, percent of control in assay [3] stood at 30.7%. In addition, the Potency entry in assay [4] and in assay [5] was “inactive” in each case.
`CN(C)CCCN=c1c2ccccc2n(C)c2[nH]c(=O)n(C)c(=O)c12`: in assay [1], the result was inactive. In assay [3], the viability, percent of control came to 32.9%. Further, the Potency in assay [4] is 20.9 µM (active); in assay [5], 26.4 µM (active).

Source of the values: PubChem BioAssay (NCATS).
